The list is a sample of the results.
aSyn 5UTR act: Activators via SNCA 5'UTR binding, MLPCN | alpha-synuclein 5'UTR reporter, activators screen | activity score, % (tested at 7.5 µM), hits read low | actives 7.1% (n = 300,000); in the data active = activity score below about -60%
Each line names hits and unclear results; the compound was inactive in the other large screens.

COc1ccc(C(=O)N/N=C/C23CC[C@@H](O)CC2(O)CC[C@@H]2[C@@H]3CCC3(C)C(C4=CC(=O)OC4)CCC23O)cc1 (stereo partly drawn)	none
CC(C)[C@H]1C(=O)O[C@H](C(C)C)C(=O)N(C)[C@@H](C(C)C)C(=O)O[C@H](C(C)C)C(=O)N(C)[C@@H](C(C)C)C(=O)O[C@H](C(C)C)C(=O)N1C	none
Nc1ccccc1C(=O)OCC(=O)N1CCc2ccccc21	aSyn 5UTR act -168
CC(=O)OC1CC[C@]2(C#N)[C@H]3CC[C@]4(C)[C@H](C5C=CC(=O)O5)CCC4(O)C3CCC2(O)C1 (stereo partly drawn)	none
CC1=CC(=C2C(=O)NC(=S)NC2=O)C=C(C(F)(F)F)N1Cc1ccccc1	none
COC(=O)c1ccc(CC(C(=O)c2ccccc2)N(C)C)cc1 (stereo not drawn)	aSyn 5UTR act -154
Cc1c2ccncc2c(C)c2c1[nH]c1ccccc12	none
N=C1c2ccccc2CN1NC(=O)c1ccc(F)cc1	aSyn 5UTR act -62
C[C@]12C=CC(=O)C=C1C=C[C@@H]1C2CC[C@]2(C)C(=O)CCC12 (stereo partly drawn)	aSyn 5UTR act -120
CCC(=O)N1CC(=O)Nc2ccc(Br)cc2C1c1ccccc1 (stereo not drawn)	aSyn 5UTR act -71
COc1ccc(-c2cc(=NCC(=O)O)c3ccccc3o2)cc1	aSyn 5UTR act -128
CC[C@@]1(O)C(=O)OCc2c1cc1n(c2=O)Cc2cc3ccccc3nc2-1	none
Cc1cc(C(=O)CS(=O)c2ccc(F)cc2)cc(C)c1OC(=O)N(C)C (stereo not drawn)	aSyn 5UTR act -68
Nc1c2c(nc3sc4c(c13)CCCCC4)CCCC2	aSyn 5UTR act -139
O=C1Nc2ccccc2/C1=C/c1nc2ccccc2c(=O)n1-c1ccc(O)cc1	aSyn 5UTR act -77
C/C=C(\C)C(=O)OC1C(C)=C2C(C1OC(=O)CCCCC)C(C)(OC(C)=O)CC(OC(=O)CCC)C1(O)C2OC(=O)C1(C)O (stereo not drawn)	none
Clc1ccc2sc(C3CCNCC3)nc2c1	aSyn 5UTR act -159
CC1CCN(CC(=O)c2ccccc2Cl)CC1	aSyn 5UTR act -134
Cc1nc2cc(-c3cccc(F)c3)nn2c(C)c1CCC(=O)N1CCC2(CC1)OCCO2	none
CCCCCCn1c(=O)c(C(=O)Nc2cnccn2)c(O)c2ccccc21	none
Cc1cc(C(=O)Nc2ccccc2)nn1C(C)(C)C	aSyn 5UTR act -112
COc1ccc2c(c1)/C(=C/c1cnc[nH]1)C(=O)N2	aSyn 5UTR act -62
O=[N+]([O-])c1ccccc1CNCCc1ccc(F)cc1	aSyn 5UTR act -111
C=C(C=O)CC1CC(O)[C@]2(C)OC3CC4OC5C[C@]6(C)O[C@]7(C)CCC8OC9C[C@]%10(C)OC%11C(C)=CC(=O)OC%11CC%10OC9C[C@@H](C)C8OC7CC6O[C@]5(C)CC5OC5C4OC3CC2O1 (stereo partly drawn)	none
CC(C)n1c(O)c(C2c3cc(Cl)ccc3Oc3[nH]c(=O)n(C(C)C)c(=O)c32)c(=O)[nH]c1=O (stereo not drawn)	aSyn 5UTR act -88
CC(=O)O[C@@]12CO[C@@H]1C[C@@H](O)[C@@]1(C)C(=O)[C@H](O)C3=C(C)[C@@H](OC(=O)[C@H](O)[C@@H](NC(=O)c4ccccc4)c4ccccc4)C[C@@](O)([C@@H](OC(=O)c4ccccc4)C12)C3(C)C (stereo partly drawn)	none
Nc1cc2nc3ccccc3nc2cc1N	aSyn 5UTR act -64
CCN1C(=O)C(=C2C=C(C)OC(C)=C2)C(=O)N(CC)C1=S	aSyn 5UTR act -75
CN(C)C(=O)Oc1ccc(C(=O)c2ccccc2)cc1	aSyn 5UTR act -68
O=C(NC1CCCCC1)Oc1cc2oc(=O)sc2cc1Cl	aSyn 5UTR act -62
Cc1ccc(-c2nn(Cc3ccccc3)cc2C=O)cc1	aSyn 5UTR act -138
COc1cc2c(cc1OC)-c1c(OC)c(OC)c(OC)c3ccnc(c13)C2=O	none
CCCCCCCCCCCCCCCC[N+](C)(C)C	none
CC(=O)Nc1ccccc1C(=O)OCc1ccc(F)cc1	aSyn 5UTR act -84
CN1CCC(N(C)c2nc(-c3ccc([N+](=O)[O-])cc3)nc3ccccc23)CC1	none
O=c1[nH]c(=S)[nH]c(O)c1N=Nc1ccc(OC(F)F)cc1	aSyn 5UTR act -92
O=C1NC(c2cccnc2)Nc2sc3c(c21)CCCC3 (stereo not drawn)	aSyn 5UTR act -98
O=c1[nH]c(=S)[nH]c(O)c1N=Nc1ccc2c(c1)OCO2	aSyn 5UTR act -74
Cc1ccc(-c2nc3ccc(Cl)cc3n2OC(=O)N(C)C)cc1	aSyn 5UTR act -129
COC1CC(OC2CCC3(C)C(CCC4C3CCC3(C)C(C5=CC(=O)OC5)C(OC(C)=O)CC43O)C2)OC(C)C1OC1OC(COC2OC(CO)C(O)C(O)C2O)C(O)C(O)C1O (stereo not drawn)	none
Nc1ncnc2c1ccn2[C@@H]1O[C@H](CO)[C@@H](O)[C@H]1O	none
CCOc1ccc(-c2c(C)n(-c3ccc(OCC)cc3)c3[n+]2CCCCC3)cc1	none
COC(=O)C1=C(c2cc3ccccc3o2)C[C@@H]2CC[C@H]1N2C(=O)N1CCCCC1	none
Cc1nc2ccccc2c(=O)n1-c1ccc([N+](=O)[O-])cc1	aSyn 5UTR act -121
CC(=O)Nc1ccccc1C(=O)OCC(=O)c1ccc2c(c1)OCCO2	aSyn 5UTR act -62
Nc1ccc2c(c1)Cc1ccccc1-2	aSyn 5UTR act -175
COc1ccc(-c2cc(=Nc3cccc(C(=O)O)c3)c3cc(C)ccc3o2)cc1	aSyn 5UTR act -81
O=c1nc(/C=C/c2ccc(Cl)cc2Cl)cc(C(F)(F)F)[nH]1	aSyn 5UTR act -64
Cc1ccc(-c2nc(N3CCOCC3)s[n+]2-c2ccccc2)cc1	aSyn 5UTR act -233
COc1cccc(OC)c1C1=NCC(=O)Nc2c1oc1ccc(Br)cc21	none
Cc1cccc(-n2c(O)c(/C=C3/C(c4ccccc4)=Nc4ccccc43)c(=O)[nH]c2=O)c1	aSyn 5UTR act -174
CN(C)C(=O)Oc1cccc(-c2cn3cc(Cl)ccc3n2)c1	aSyn 5UTR act -82
COc1ccc(-c2cc(C(=O)N3CCC4(CC3)OCCO4)c3ccccc3n2)cc1	aSyn 5UTR act -88
CCOC(=O)c1ccc(NC(=O)C2C3C=CC(O3)C2C(=O)O)cc1 (stereo not drawn)	aSyn 5UTR act -77
CN1C(=O)NC(=O)C(C)(C2=CCCCC2)C1=O (stereo not drawn)	aSyn 5UTR act -71
O=C(CSc1ccccc1)N1CCC2(CC1)OCCO2	aSyn 5UTR act -92
CN(C)C(Cc1ccc(Cl)cc1)C(=O)c1ccccc1 (stereo not drawn)	aSyn 5UTR act -82
CCCC(=O)Nc1cc(C(=O)N2CCC3(CC2)OCCO3)ccc1S(=O)(=O)c1ccc(C)cc1	none
O=C(C1CC(c2ccccc2O)=NO1)N1CCC2(CC1)OCCO2 (stereo not drawn)	aSyn 5UTR act -68
COc1ccc(-c2cc(=NCCC(=O)O)c3cc(C)ccc3o2)cc1	aSyn 5UTR act -121
CN1C(=O)N(C)C(=O)C2(Cc3cc([N+](=O)[O-])ccc3N(C)C2c2ccccc2)C1=O (stereo not drawn)	aSyn 5UTR act -62
CCCCN=C[C@]12CCC(O)CC1(O)CCC1[C@@H]2CC[C@]2(C)[C@H](C3C=CC(=O)O3)CCC12O (stereo partly drawn)	none
CC(=O)O[C@@H]1/C=C/[C@](C)(O)C[C@@H](C)C/C=C/[C@H]2[C@@H]3O[C@]3(C)[C@@H](C)[C@H]3[C@H](Cc4ccccc4)NC(=O)[C@@]312	none
CN(C)c1ccc(C(=O)N/N=C/C23CC[C@@H](O)CC2(O)CC[C@@H]2[C@@H]3CCC3(C)C(C4=CC(=O)OC4)CCC23O)cc1 (stereo partly drawn)	none
O=Cc1cn(Cc2cccc([N+](=O)[O-])c2)c2ccccc12	none
O=c1c2ccccc2nc(/C=C/c2ccc(O)cc2)n1-c1ccc(O)cc1	aSyn 5UTR act -80
